Assay outcomes: PubChem BioAssay, National Center for Advancing Translational Sciences (NCATS)
The list is not random: actives were taken first. Their share in the collection is about 8%.
VP16 counter: inhibits Gal4-VP16 luciferase reporter, ROR gamma counter-screen | Drosophila S2 Gal4-VP16 UAS-luciferase, luminescence, 20 h | AID 2546 | 310,000 compounds, 3.5% hits | Potency, µM (top dose mostly 53.6 µM), actives largely listed as inhibitors;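 further: Gal4-VP16 expression switched on by copper sulfate through the metallothionein promoter; nearly all actives have a fitted effect of over 50% in size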
TSHR antag: antagonists of human thyroid stimulating hormone receptor. AID 504810. activity change, negative = inhibition, % at 11.5 µM. TSHR-expressing cells, TSH-stimulated cAMP HTRF, 2 h; hits give low values. P16473. 330,000 compounds, 0.2% hits;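 active means activity change below a set negative limit, meaning inhibition stronger than a set level, cut at about -70% in these data; inconclusive means activity change between two set negative limits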
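Inhibition of cAMP made by TSHR-expressing cells under TSH stimulation (4nM final, EC80; 2 h, 37 deg C) is quantified with a one-step lysis HTRF kit, anti-cAMP cryptate versus cAMP-d2.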
FBPA coupling cs: coupling enzyme interference in Giardia aldolase counter-screen. coupling enzyme system counterscreen, AmpLite Red fluorescence. activity change, negative = inhibition, % at 58.2 µM, hits read low. 290,000 compounds, 0.67% hits; in the data active means activity change below about -30%
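Final compound at 57.5 uM, incubated 10 min at RT with coupling enzyme reagent (glyceraldehyde-3-phosphate), then 20 min with substrate and AmpLite Red detection. Fluorescence read at 525/598 nm; tests interference with the coupling assay, not aldolase inhibition.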
RORg inh: blocks mouse ROR gamma transcriptional activity. Drosophila S2 Gal4-RORgamma UAS-luciferase reporter, 20 h. Potency, µM (titrated, usually from 53.6 µM), actives largely listed as inhibitors. 310,000 compounds, 5.4% hits; further: nearly all actives have a fitted effect of over 60% in size
Target sequence (P51450 whole entry, looked up, the tested form may be a part): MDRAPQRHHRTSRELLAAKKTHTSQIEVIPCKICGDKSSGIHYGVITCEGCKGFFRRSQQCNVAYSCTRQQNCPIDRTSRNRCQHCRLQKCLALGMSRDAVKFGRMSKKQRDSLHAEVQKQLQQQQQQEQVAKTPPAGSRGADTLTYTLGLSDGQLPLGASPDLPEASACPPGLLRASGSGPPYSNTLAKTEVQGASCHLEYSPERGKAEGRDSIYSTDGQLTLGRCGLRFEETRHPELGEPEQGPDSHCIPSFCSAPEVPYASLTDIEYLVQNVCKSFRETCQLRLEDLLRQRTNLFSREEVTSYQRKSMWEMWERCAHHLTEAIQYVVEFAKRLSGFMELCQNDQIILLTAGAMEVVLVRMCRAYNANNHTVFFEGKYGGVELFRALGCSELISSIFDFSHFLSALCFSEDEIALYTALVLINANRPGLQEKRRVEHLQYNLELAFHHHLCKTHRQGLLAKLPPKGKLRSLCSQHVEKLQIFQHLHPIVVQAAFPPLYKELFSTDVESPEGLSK
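Stable Schneider cell line, Gal4 DNA-binding domain fused to ROR gamma, UAS-luciferase. Cmpd 1 hr RT → CuSO4 700 uM final → 20 hr RT → luciferase reagent 10 min → luminescence.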
ELG1 DNA repair: blocks ELG1-dependent DNA repair in HEK293T cells; HEK293T ELG1-luciferase reporter, luminescence, 16 h; DNA damage induced by 5-fluorouridine; 330,000 compounds, 2.3% hits; Potency, µM (titrated, usually from 46.1 µM), usual class: inhibitors; AID 504467; further: nearly all actives have a fitted effect of over 55% in size
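Cells (2,000 per well) received 5-fluorouridine plus test compound or DMSO and were incubated 16 hr at 37 °C, 5% CO2. Luciferase activity was read by luminescence 30 min after ONE-Glo addition; signal suppression marked inhibition of damage-induced ELG1 function.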
Each line names hits and unclear results; the compound was inactive in the other large screens. Unless noted, the call rests on the fitted dose curve; in most records, active means well fitted curve in the direction sought with a large enough effect; inconclusive means small, poorly fitted or top-dose-only effect, or another doubt; inactive means no such curve, though single readings can be large; an effect the other way counts as inactive or inconclusive.

COc1ccc(OC(=O)COc2ccc(C)cc2)cc1	none
COc1ccccc1/C=C/C=N/n1c(-c2cc(C)[nH]n2)n[nH]c1=S	VP16 counter inconclusive, RORg inh inconclusive
Cc1ccc(NC(=O)NCCN2CCCCC2)cc1C	none
Cc1ccc(S[C@@H](CCN2CC[C@H](C)CCC2=O)c2ccccc2)cc1	RORg inh inconclusive
C=CC[C@H](CC(=O)NCCO)C(=O)N[C@H](COC(=O)[C@H](CC=C)CC(=O)OC(C)(C)C)Cc1c[nH]c2ccccc12	ELG1 DNA repair 23.1µM (no result: VP16 counter, FBPA coupling cs, RORg inh)
O=C1C(Nc2ccccc2)=C(NS(=O)(=O)c2ccccc2)C(=O)c2ccccc21	none
Cc1ccc(C(=O)N/N=C2\CCSC2)cc1[N+](=O)[O-]	VP16 counter inconclusive, RORg inh 10µM
Cc1[nH]c2ccccc2c1SCc1nnc(SCc2ccccc2)n1C	none
O=C1c2cccc3cccc(c23)C(=O)N1CC1CCCO1 (stereo unspecified)	none
c1coc(-c2nc3ccccc3nc2-c2ccco2)c1	FBPA coupling cs -38
CC(C)CCNC(=S)NC1CCCC1	VP16 counter inconclusive, RORg inh 2.8µM
O=C1C=C(O)c2cccc3cccc1c23	none
C/C(=N\NC(=O)CCCNc1ccc(C)cc1)c1ccccn1	VP16 counter 13µM, RORg inh 2.2µM
CCc1c(C)sc(NC(=O)c2noc(C)c2[N+](=O)[O-])c1C#N	VP16 counter inconclusive, RORg inh 18µM
Cc1cc(C)n(-c2nc3ccccc3c(=O)n2OCC(N)=O)n1	VP16 counter 20µM, RORg inh 6.3µM
COc1ccc(C(=O)Nc2ccccc2C(=O)N2CCCCCC2)cc1OC	none
Cc1ccc(NC(=O)c2cc(CC(C)C)nc3ccccc23)cc1	ELG1 DNA repair 21µM
O=C(CC1CCCC1)Nc1nc2ccccc2[nH]1	VP16 counter inconclusive, RORg inh 8.9µM, ELG1 DNA repair inconclusive
COC(=O)c1cn(CC(=O)Nc2ccccc2C)c2ccccc12	none
CC(C)(C)c1cc(C(=O)N/N=C/c2ccccc2O)n(-c2ccccc2)n1	VP16 counter 1.1µM, RORg inh 0.63µM, ELG1 DNA repair inconclusive
CCc1ccc(-c2nc(CN3CCC(C(=O)NCCN(CC)c4ccccc4)CC3)c(C)o2)cc1	ELG1 DNA repair 20.6µM
COC(=O)c1c(C)nc(C)c(C(=O)OC)c1-c1ccccc1[N+](=O)[O-]	none (no result: TSHR antag, ELG1 DNA repair)
O=C(/C=C/NNC(=O)c1ccccc1)c1ccc(Br)cc1	RORg inh inconclusive
CNC(=S)N/N=C(\C)c1cccc([N+](=O)[O-])c1	VP16 counter 4.47µM, RORg inh 3.55µM
COc1ccc(-c2cc3c(nn2)-c2ccccc2C3=O)cc1	VP16 counter inconclusive, RORg inh 2.5µM, ELG1 DNA repair inconclusive
CCNC(=S)N/N=C/c1cn(Cc2ccccc2F)c2ccccc12	none
C[C@@H](NC(=O)c1nc[nH]c1C(=O)N[C@@H](Cc1ccccc1)C(=O)OC(C)(C)C)c1ccccc1	VP16 counter 7.1µM, RORg inh 4µM
CC(=O)Oc1ccc2nc(/C=C/c3ccccc3)oc(=O)c2c1	VP16 counter inconclusive, TSHR antag -78.3, RORg inh 6.31µM
C/C(=N\Nc1nc2ccccc2[nH]1)c1ccc(C)o1	VP16 counter inconclusive, RORg inh 14µM, ELG1 DNA repair inconclusive
O=C(NCC(=O)N1CCOCC1)c1ccc(Br)o1	none (no result: VP16 counter, FBPA coupling cs, RORg inh)
Cc1nn(-c2ccccc2)c(Cl)c1/C=N/NC(=O)c1ccc(NS(=O)(=O)c2cccs2)cc1	ELG1 DNA repair inconclusive
CC1CCCCC12NC(=O)N(CC(=O)N1CCN(S(=O)(=O)/C=C/c3ccccc3)CC1)C2=O (stereo unspecified)	none (no result: VP16 counter, FBPA coupling cs, RORg inh)
OC[C@@H]1O[C@H](O)[C@H](O)[C@@H](O)[C@@H]1O	none (no result: TSHR antag, ELG1 DNA repair)
CN(C)S(=O)(=O)c1ccc(Nc2nc(C3CC3)nc3c2nnn3Cc2ccccc2Cl)cc1	VP16 counter 3.98µM, ELG1 DNA repair inconclusive
